According to PubChem BioAssay (EPA / NIEHS):
Several values for one entry are separate records, joined by “and”; a condition that tells them apart may be missing. Identical values can stand only once. Some structures have more than one record in an assay (separate samples or runs), and their calls can disagree. Activity calls are given as the source filed them. How the source made its calls: active means hit-call score of the fitted dose curve at least 0.9, where 1 is the maximum; inactive means score below 0.9.

Tests used:
[1] = read-out: Interleukin 17F (IL17F), IL17F (gene 112744); assay: BSK_BT_xIL17F: BioMAP Diversity Plus: BT Assay for Interleukin 17F (IL17F) Biomarker Activity (AID 2284243); conditions: primary human B cells with PBMC
How it was run: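 Luminex readout of IL-17F secretion, 24 h; cells: human B cells with PBMC; positive-direction analysis, DMSO control.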

[2] = read-out: Actin alpha 1 (ACTA1), ACTA1 (gene 58); assay: BSK_MyoF_ACTA1: BioMAP Diversity Plus: MyoF Assay for Actin alpha 1 (ACTA1) Biomarker Activity (AID 2284244); conditions: primary human lung fibroblasts
How it was run: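 Lung fibroblasts, human primary, 24 h compound exposure → a-SMA ELISA. Positive-direction fit vs DMSO control.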

[3] = read-out: Interleukin 2 (IL2), IL2 (gene 3558); assay: BSK_BT_xIL2: BioMAP Diversity Plus: BT Assay for Interleukin 2 (IL2) Biomarker Activity (AID 2284245); conditions: primary human B cells with PBMC
How it was run: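 B cell + PBMC co-culture (human primary), compound added, 24 h incubation; secreted IL-2 measured multiplexed on Luminex xMAP; gain-of-signal fit vs DMSO.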

[4] = read-out: Basic fibroblast growth factor (bFGF), FGF2 (gene 2247); assay: BSK_MyoF_bFGF: BioMAP Diversity Plus: MyoF Assay for Basic fibroblast growth factor (bFGF) Biomarker Activity (AID 2284246); conditions: primary human lung fibroblasts
How it was run: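 ELISA-measured bFGF level serves as the read-out, taken 24 h after chemical dosing of human lung fibroblasts. Values represent signal gain over the DMSO negative control.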

[5] = read-out: Collagen IV, COL4A1 (gene 1282); assay: BSK_MyoF_CollagenIV: BioMAP Diversity Plus: MyoF Assay for Collagen IV Biomarker Activity (AID 2284247); conditions: primary human lung fibroblasts
How it was run: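 Steps: dose human lung fibroblasts; culture 24 h; quantify Collagen IV by ELISA; fit increase versus DMSO control. Parallel SRB total-protein staining (0.1% SRB after 10% TCA fixation, 560 nm) tracks overt cytotoxicity.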

[6] = read-out: Monokine induced gamma interferon (MIG), CXCL9 (gene 4283); assay: BSK_KF3CT_MIG: BioMAP Diversity Plus: KF3CT Assay for Monokine induced gamma interferon (MIG) Biomarker Activity (AID 2284248); conditions: primary human keratinocytes with fibroblasts
How it was run: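 MIG in dosed human skin co-cultures was measured by ELISA at 24 h, relative to DMSO.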

[7] = read-out: Vascular cell adhesion molecule 1 (VCAM1), VCAM1 (gene 7412); assay: BSK_BF4T_VCAM1: BioMAP Diversity Plus: BF4T Assay for Vascular cell adhesion molecule 1 (VCAM1) Biomarker Activity (AID 2284249); conditions: primary human bronchial epithelial cells with fibroblasts
How it was run: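 Human bronchial epithelial cell and dermal fibroblast co-culture exposed 24 h. VCAM-1 measured by ELISA; parallel SRB total-protein staining for cytotoxicity. Fitted in positive direction relative to DMSO.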

[8] = read-out: Collagen I, COL1A1 (gene 1277); assay: BSK_hDFCGF_CollagenI: BioMAP Diversity Plus: hDFCGF Assay for Collagen I Biomarker Activity (AID 2284250); conditions: primary human foreskin fibroblasts
How it was run: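 Human skin primary fibroblasts dosed with test chemical, harvested at 24 h, Collagen I quantified by ELISA; parallel SRB staining (0.1% SRB after 10% TCA fixation, 560 nm) tracked cytotoxicity.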

C=CC(F)(F)C(F)(F)C(F)(F)C(F)(F)C(F)(F)C(F)(F)C(F)(F)C(F)(F)C=C
outcome [1]: inactive | outcome [2]: inactive | outcome [3]: inactive | outcome [4]: inactive | outcome [5]: inactive | outcome [6]: inactive | outcome [7]: inactive | outcome [8]: inactive

FC(F)(F)C(F)(F)C(F)(F)C(F)(F)C(F)(F)C(F)(F)CCS
outcome [1]: inactive | outcome [2]: inactive | outcome [3]: inactive | outcome [4]: inactive | outcome [5]: inactive | outcome [6]: inactive | outcome [7]: inactive | outcome [8]: inactive

FC(F)(F)C(F)(F)C(F)(F)C(F)(F)C(F)(F)C(F)(F)C(F)(F)Br
outcome [1]: inactive | outcome [2]: inactive | outcome [3]: inactive | outcome [4]: inactive | outcome [5]: inactive | outcome [6]: inactive | outcome [7]: inactive | outcome [8]: inactive

O=C(O)C(F)(F)C(F)(F)C(F)(F)C(F)(F)F
outcome [1]: inactive | outcome [2]: inactive | outcome [3]: inactive | outcome [4]: inactive | outcome [5]: inactive | outcome [6]: inactive | outcome [7]: inactive | outcome [8]: inactive

OCC(F)(F)C(F)(F)C(F)(F)C(F)(F)C(F)(F)C(F)F
outcome [1]: inactive | outcome [2]: inactive | outcome [3]: inactive | outcome [4]: inactive | outcome [5]: inactive | outcome [6]: inactive | outcome [7]: inactive | outcome [8]: inactive

O=C(O)C(F)(OC(F)(F)C(F)(OC(F)(F)C(F)(F)C(F)(F)F)C(F)(F)F)C(F)(F)F (configuration not stated)
outcome [1]: inactive | outcome [2]: inactive | outcome [3]: inactive | outcome [4]: inactive | outcome [5]: inactive | outcome [6]: inactive | outcome [7]: inactive | outcome [8]: inactive

NC(=O)C(F)(F)C(F)(F)C(F)(F)C(F)(F)F
outcome [1]: inactive | outcome [2]: inactive | outcome [3]: inactive | outcome [4]: inactive | outcome [5]: inactive | outcome [6]: inactive | outcome [7]: inactive | outcome [8]: inactive

O=C(O)C(F)(F)C(F)(F)C(F)(F)C(F)(F)C(F)(F)C(F)(F)C(F)(F)C(F)(F)C(F)(F)C(F)(F)C(F)(F)C(F)(F)C(F)(F)F
outcome [1]: inactive | outcome [2]: inactive | outcome [3]: inactive | outcome [4]: inactive | outcome [5]: inactive | outcome [6]: inactive | outcome [7]: inactive | outcome [8]: inactive

O=C(O)C(F)(OC(F)(F)C(F)(OC(F)(F)C(F)(OC(F)(F)C(F)(F)C(F)(F)F)C(F)(F)F)C(F)(F)F)C(F)(F)F (configuration not stated)
outcome [1]: inactive | outcome [2]: inactive | outcome [3]: inactive | outcome [4]: inactive | outcome [5]: inactive | outcome [6]: inactive | outcome [7]: inactive | outcome [8]: inactive

O=C(O)C=C(C(F)(F)F)C(F)(F)F
AC50 [1]: 10.4 µM (active) and 8.84 µM (active) | outcome [2]: inactive | AC50 [3]: 10.1 µM (active) and 5.58 µM (active) | outcome [4]: inactive | outcome [5]: inactive | outcome [6]: inactive | outcome [7]: inactive | outcome [8]: inactive

FC(F)(Br)C(F)(F)C(F)(F)C(F)(F)C(F)(F)C(F)(F)Br
outcome [1]: inactive | outcome [2]: inactive | outcome [3]: inactive | outcome [4]: inactive | outcome [5]: inactive | outcome [6]: inactive | outcome [7]: inactive | outcome [8]: inactive

O=S(=O)(OCCOC(F)(F)F)C(F)(F)F
outcome [1]: inactive | outcome [2]: inactive | outcome [3]: inactive | outcome [4]: inactive | outcome [5]: inactive | outcome [6]: inactive | outcome [7]: inactive | outcome [8]: inactive

O=S(=O)(O)C(F)(F)C(F)(F)C(F)(F)C(F)(F)C(F)(F)C(F)(F)C(F)(F)F
outcome [1]: inactive | outcome [2]: inactive | outcome [3]: inactive | outcome [4]: inactive | outcome [5]: inactive | outcome [6]: inactive | outcome [7]: inactive | outcome [8]: inactive

OCC(F)(F)C(F)(F)C(F)(F)C(F)(F)C(F)(F)C(F)(F)F
AC50 [1]: 43.8 µM (active) and 40.2 µM (active) | outcome [2]: inactive | outcome [3]: inactive | outcome [4]: inactive | outcome [5]: inactive | outcome [6]: inactive | outcome [7]: inactive | outcome [8]: inactive

C=C(C)C(=O)OCC(F)(F)C(F)(F)C(F)(F)C(F)(F)C(F)(F)C(F)(F)C(F)(F)F
outcome [1]: inactive | outcome [2]: inactive | outcome [3]: inactive | outcome [4]: inactive | outcome [5]: inactive | outcome [6]: inactive | outcome [7]: inactive | outcome [8]: inactive

FC(F)(F)C(F)(F)C(F)(F)C(F)(F)C(F)(F)C(F)(F)C(F)(F)I
outcome [1]: inactive | AC50 [2]: 3.33 µM (active) | outcome [3]: inactive | outcome [4]: inactive | AC50 [5]: 4.81 µM (active) and 1.16 µM (active) | outcome [6]: inactive | outcome [7]: inactive | outcome [8]: inactive

C=C(C)C(=O)OCCC(F)(F)C(F)(F)C(F)(F)C(F)(F)C(F)(C(F)(F)F)C(F)(F)F
outcome [1]: inactive | outcome [2]: inactive | outcome [3]: inactive | outcome [4]: inactive | outcome [5]: inactive | outcome [6]: inactive | outcome [7]: inactive | outcome [8]: inactive

O=C(O)C(F)(F)C(F)(F)F
outcome [1]: inactive | outcome [2]: inactive | outcome [3]: inactive | outcome [4]: inactive | outcome [5]: inactive | outcome [6]: inactive | outcome [7]: inactive | outcome [8]: inactive

CCCCCCCCC(F)(F)C(F)(F)C(F)(F)C(F)(F)C(F)(F)C(F)(F)F
outcome [1]: inactive | outcome [2]: inactive | outcome [3]: inactive | outcome [4]: inactive | outcome [5]: inactive | outcome [6]: inactive | outcome [7]: inactive | outcome [8]: inactive

CCCCCCOC(=O)c1ccccc1O
outcome [6]: inactive | AC50 [8]: 18.7 µM (active) and 10.1 µM (active)

COC(=O)CCC(F)(F)C(F)(F)C(F)(F)C(F)(F)F
outcome [1]: inactive | outcome [2]: inactive | outcome [3]: inactive | outcome [4]: inactive | outcome [5]: inactive | outcome [6]: inactive | outcome [7]: inactive | outcome [8]: inactive

FC(F)(F)C(F)(F)CNCC(F)(F)C(F)(F)F
outcome [1]: inactive | outcome [2]: inactive | outcome [3]: inactive | outcome [4]: inactive | outcome [5]: inactive | outcome [6]: inactive | outcome [7]: inactive | outcome [8]: inactive

Cc1ccc(S(=O)(=O)OCC(F)(F)C(F)(F)C(F)(F)C(F)(F)C(F)(F)C(F)F)cc1
outcome [1]: inactive | outcome [2]: inactive | outcome [3]: inactive | outcome [4]: inactive | outcome [5]: inactive | outcome [6]: inactive | outcome [7]: inactive | outcome [8]: inactive

OCCCC(F)(F)C(F)(F)C(F)(F)F
outcome [1]: inactive | outcome [2]: inactive | outcome [3]: inactive | outcome [4]: inactive | outcome [5]: inactive | outcome [6]: inactive | outcome [7]: inactive | outcome [8]: inactive

FC(F)(I)C(F)(F)C(F)(F)C(F)(F)I
AC50 [1]: 30 µM (active) and 47.7 µM (active) and 43.1 µM (active) | AC50 [2]: 48.6 µM (active) and 49 µM (active) and 34.3 µM (active) | AC50 [3]: 54.7 µM (active) and 47.8 µM (active) and 43.6 µM (active) | AC50 [4]: 51.4 µM (active) and 45.9 µM (active) | AC50 [5]: 50.6 µM (active) and 50.7 µM (active) and 51.6 µM (active) | AC50 [6]: 58.1 µM (active) and 47.2 µM (active) and 51.6 µM (active) | AC50 [7]: 41.5 µM (active) and 47 µM (active) and 30 µM (active) | outcome [8]: inactive

C=CC(=O)OCC(F)(F)C(F)(F)C(F)(F)C(F)(F)C(F)(F)C(F)(F)C(F)(F)F
AC50 [1]: 6.72 µM (active) and 18.4 µM (active) | outcome [2]: inactive | outcome [3]: inactive | outcome [4]: inactive | outcome [5]: inactive | outcome [6]: inactive | outcome [7]: inactive | outcome [8]: inactive

O=C(O)C(F)(F)C(F)(F)C(F)(F)C(F)(F)C(F)(F)C(F)(F)C(F)(F)C(F)(F)C(F)(F)C(F)F
outcome [1]: inactive | AC50 [2]: 38.1 µM (active) and 36.2 µM (active) | outcome [3]: inactive | outcome [4]: inactive | AC50 [5]: 8.18 µM (active) and 8.12 µM (active) | AC50 [6]: 49.3 µM (active) and 48 µM (active) | AC50 [7]: 7.76 µM (active) | outcome [7]: inactive | outcome [8]: inactive

CCCCC(CC)COP(=O)(O)OCC(CC)CCCC (configuration not stated)
outcome [6]: inactive | AC50 [8]: 20 µM (active) | outcome [8]: inactive

C=CC(F)(F)C(F)(F)C(F)(F)C(F)(F)C(F)(F)C(F)(F)C(F)(F)C(F)(F)F
outcome [1]: inactive | outcome [2]: inactive | outcome [3]: inactive | outcome [4]: inactive | outcome [5]: inactive | outcome [6]: inactive | outcome [7]: inactive | outcome [8]: inactive
